Source: the supplement of paper PMC11732987, “Enantioselective OTUD7B fragment discovery through chemoproteomics screening and high-throughput optimisation” (Communications Chemistry, 2025)

Experiments:
Experiment in all cases: log2 ratio of Biotin-Ahx-Ub-VS probe labelling (fragment/DMSO); higher = less target engagement (more negative = stronger competition), active = hit call of the paper (q ≤ 0.05, log2 ratio ≤ -1)
Conditions in all cases: compound concentration: 200 uM; treatment time: 3 h
USP19 = target: T1, USP19 (UniProt O94966)
T1 sequence (whole entry): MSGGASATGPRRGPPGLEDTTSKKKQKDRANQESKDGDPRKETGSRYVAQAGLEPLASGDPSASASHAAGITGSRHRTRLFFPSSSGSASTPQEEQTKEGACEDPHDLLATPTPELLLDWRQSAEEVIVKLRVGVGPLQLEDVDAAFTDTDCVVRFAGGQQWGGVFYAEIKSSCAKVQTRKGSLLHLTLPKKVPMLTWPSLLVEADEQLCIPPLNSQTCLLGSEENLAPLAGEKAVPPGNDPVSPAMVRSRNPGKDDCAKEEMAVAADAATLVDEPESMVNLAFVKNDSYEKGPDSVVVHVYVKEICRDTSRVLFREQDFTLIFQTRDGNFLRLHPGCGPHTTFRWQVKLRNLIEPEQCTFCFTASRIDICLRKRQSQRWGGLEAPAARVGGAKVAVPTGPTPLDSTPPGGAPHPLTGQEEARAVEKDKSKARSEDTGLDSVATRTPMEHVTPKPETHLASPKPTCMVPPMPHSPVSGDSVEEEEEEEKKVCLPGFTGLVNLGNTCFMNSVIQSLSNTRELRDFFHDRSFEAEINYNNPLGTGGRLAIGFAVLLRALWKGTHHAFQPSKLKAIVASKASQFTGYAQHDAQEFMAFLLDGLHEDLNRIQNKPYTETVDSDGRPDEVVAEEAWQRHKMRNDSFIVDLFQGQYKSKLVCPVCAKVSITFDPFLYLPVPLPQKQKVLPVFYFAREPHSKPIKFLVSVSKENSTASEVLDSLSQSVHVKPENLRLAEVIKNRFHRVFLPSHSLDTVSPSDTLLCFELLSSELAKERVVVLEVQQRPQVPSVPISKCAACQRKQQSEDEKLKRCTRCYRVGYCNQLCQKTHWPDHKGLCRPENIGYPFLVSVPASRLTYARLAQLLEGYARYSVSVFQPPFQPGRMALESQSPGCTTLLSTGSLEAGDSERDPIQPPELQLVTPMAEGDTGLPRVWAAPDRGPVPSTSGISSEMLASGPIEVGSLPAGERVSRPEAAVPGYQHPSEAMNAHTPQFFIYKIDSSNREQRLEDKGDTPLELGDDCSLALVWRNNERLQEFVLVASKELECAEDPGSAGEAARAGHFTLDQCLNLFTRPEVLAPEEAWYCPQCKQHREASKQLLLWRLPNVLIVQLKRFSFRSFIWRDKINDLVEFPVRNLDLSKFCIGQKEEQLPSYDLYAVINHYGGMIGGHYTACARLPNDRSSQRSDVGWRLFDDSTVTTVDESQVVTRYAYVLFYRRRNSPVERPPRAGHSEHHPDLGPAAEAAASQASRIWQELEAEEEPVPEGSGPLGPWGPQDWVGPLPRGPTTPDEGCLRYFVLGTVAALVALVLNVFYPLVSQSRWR
How it was run: (§1)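 HEK293T lysate, 495 µg per sample in Tris/CHAPS/IGEPAL buffer with protease inhibitors, was treated in triplicate with fragment at 200 µM or vehicle for 3 h and then with Biotin-Ahx-Ub-VS at 0.5 µM final for 1 h. Labelled DUBs were NeutrAvidin-enriched, digested with LysC and trypsin, and run by diaPASEF LC-MS/MS. Spectronaut label-free quantities were global-median-normalised, and values are average log2 fragment/vehicle ratios by unpaired t-test on proteins with ≥2 unique peptides.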

USP24 = USP24 (UniProt Q9UPU5)
How it was run: as §1

USP25 = target: T2, USP25 (UniProt Q9UHP3)
T2 sequence (whole entry): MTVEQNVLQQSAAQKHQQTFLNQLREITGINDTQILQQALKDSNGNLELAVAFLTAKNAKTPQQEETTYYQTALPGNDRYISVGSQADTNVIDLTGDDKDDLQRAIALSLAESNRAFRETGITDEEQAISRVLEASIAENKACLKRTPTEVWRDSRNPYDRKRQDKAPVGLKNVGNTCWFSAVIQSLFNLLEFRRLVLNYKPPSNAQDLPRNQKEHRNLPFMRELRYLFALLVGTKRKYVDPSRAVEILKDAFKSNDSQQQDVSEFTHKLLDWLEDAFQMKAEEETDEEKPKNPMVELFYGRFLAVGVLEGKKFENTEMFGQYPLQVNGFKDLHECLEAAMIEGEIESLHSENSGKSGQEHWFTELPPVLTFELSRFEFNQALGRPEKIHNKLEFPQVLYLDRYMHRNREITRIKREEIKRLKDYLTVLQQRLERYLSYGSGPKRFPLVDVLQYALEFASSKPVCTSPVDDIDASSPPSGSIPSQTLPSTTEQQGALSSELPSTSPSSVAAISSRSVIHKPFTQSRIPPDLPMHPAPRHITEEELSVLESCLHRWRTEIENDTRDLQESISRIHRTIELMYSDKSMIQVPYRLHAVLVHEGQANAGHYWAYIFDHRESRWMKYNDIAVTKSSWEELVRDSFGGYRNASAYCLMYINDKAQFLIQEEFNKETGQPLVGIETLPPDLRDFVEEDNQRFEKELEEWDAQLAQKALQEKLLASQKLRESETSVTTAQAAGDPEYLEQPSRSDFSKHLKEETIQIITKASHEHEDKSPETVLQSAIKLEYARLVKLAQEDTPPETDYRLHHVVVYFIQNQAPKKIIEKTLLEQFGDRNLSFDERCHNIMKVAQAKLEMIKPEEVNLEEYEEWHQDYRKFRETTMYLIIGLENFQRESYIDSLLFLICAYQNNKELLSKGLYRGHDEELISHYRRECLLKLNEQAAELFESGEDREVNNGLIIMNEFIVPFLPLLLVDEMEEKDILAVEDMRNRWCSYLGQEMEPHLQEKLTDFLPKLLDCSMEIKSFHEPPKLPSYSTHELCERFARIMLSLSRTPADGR
How it was run: as §1

USP28 = target: T3, USP28 (UniProt Q96RU2)
T3 sequence (whole entry): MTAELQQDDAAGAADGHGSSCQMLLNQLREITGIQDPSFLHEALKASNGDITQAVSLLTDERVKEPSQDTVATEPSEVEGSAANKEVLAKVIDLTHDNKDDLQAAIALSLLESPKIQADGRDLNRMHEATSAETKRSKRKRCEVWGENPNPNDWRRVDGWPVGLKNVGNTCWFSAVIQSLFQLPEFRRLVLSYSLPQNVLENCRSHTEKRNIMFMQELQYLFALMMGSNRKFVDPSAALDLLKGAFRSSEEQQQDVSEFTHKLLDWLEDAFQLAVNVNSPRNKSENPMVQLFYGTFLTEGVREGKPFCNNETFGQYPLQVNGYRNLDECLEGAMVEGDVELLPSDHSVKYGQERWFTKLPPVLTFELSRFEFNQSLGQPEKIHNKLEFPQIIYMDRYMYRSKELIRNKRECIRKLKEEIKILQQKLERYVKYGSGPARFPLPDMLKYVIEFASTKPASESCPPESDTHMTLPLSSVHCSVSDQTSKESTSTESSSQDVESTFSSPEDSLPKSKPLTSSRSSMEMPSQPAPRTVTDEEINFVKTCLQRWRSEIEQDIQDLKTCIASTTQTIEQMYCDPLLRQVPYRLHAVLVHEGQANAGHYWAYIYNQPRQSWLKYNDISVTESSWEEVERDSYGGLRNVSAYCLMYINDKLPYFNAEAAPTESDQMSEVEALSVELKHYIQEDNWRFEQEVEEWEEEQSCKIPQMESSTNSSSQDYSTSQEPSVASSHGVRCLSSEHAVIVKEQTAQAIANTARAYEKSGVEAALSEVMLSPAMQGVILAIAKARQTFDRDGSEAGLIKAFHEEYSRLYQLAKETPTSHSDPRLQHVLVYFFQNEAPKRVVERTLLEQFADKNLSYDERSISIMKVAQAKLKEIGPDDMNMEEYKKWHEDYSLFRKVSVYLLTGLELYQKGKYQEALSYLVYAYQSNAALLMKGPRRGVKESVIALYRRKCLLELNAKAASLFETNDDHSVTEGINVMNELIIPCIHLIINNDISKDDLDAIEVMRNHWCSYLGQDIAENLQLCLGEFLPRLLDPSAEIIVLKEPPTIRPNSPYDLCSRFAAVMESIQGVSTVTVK
How it was run: as §1

Measured: log2 ratio of Biotin-Ahx-Ub-VS probe labelling

Chain of USP24 (Q9UPU5 whole entry): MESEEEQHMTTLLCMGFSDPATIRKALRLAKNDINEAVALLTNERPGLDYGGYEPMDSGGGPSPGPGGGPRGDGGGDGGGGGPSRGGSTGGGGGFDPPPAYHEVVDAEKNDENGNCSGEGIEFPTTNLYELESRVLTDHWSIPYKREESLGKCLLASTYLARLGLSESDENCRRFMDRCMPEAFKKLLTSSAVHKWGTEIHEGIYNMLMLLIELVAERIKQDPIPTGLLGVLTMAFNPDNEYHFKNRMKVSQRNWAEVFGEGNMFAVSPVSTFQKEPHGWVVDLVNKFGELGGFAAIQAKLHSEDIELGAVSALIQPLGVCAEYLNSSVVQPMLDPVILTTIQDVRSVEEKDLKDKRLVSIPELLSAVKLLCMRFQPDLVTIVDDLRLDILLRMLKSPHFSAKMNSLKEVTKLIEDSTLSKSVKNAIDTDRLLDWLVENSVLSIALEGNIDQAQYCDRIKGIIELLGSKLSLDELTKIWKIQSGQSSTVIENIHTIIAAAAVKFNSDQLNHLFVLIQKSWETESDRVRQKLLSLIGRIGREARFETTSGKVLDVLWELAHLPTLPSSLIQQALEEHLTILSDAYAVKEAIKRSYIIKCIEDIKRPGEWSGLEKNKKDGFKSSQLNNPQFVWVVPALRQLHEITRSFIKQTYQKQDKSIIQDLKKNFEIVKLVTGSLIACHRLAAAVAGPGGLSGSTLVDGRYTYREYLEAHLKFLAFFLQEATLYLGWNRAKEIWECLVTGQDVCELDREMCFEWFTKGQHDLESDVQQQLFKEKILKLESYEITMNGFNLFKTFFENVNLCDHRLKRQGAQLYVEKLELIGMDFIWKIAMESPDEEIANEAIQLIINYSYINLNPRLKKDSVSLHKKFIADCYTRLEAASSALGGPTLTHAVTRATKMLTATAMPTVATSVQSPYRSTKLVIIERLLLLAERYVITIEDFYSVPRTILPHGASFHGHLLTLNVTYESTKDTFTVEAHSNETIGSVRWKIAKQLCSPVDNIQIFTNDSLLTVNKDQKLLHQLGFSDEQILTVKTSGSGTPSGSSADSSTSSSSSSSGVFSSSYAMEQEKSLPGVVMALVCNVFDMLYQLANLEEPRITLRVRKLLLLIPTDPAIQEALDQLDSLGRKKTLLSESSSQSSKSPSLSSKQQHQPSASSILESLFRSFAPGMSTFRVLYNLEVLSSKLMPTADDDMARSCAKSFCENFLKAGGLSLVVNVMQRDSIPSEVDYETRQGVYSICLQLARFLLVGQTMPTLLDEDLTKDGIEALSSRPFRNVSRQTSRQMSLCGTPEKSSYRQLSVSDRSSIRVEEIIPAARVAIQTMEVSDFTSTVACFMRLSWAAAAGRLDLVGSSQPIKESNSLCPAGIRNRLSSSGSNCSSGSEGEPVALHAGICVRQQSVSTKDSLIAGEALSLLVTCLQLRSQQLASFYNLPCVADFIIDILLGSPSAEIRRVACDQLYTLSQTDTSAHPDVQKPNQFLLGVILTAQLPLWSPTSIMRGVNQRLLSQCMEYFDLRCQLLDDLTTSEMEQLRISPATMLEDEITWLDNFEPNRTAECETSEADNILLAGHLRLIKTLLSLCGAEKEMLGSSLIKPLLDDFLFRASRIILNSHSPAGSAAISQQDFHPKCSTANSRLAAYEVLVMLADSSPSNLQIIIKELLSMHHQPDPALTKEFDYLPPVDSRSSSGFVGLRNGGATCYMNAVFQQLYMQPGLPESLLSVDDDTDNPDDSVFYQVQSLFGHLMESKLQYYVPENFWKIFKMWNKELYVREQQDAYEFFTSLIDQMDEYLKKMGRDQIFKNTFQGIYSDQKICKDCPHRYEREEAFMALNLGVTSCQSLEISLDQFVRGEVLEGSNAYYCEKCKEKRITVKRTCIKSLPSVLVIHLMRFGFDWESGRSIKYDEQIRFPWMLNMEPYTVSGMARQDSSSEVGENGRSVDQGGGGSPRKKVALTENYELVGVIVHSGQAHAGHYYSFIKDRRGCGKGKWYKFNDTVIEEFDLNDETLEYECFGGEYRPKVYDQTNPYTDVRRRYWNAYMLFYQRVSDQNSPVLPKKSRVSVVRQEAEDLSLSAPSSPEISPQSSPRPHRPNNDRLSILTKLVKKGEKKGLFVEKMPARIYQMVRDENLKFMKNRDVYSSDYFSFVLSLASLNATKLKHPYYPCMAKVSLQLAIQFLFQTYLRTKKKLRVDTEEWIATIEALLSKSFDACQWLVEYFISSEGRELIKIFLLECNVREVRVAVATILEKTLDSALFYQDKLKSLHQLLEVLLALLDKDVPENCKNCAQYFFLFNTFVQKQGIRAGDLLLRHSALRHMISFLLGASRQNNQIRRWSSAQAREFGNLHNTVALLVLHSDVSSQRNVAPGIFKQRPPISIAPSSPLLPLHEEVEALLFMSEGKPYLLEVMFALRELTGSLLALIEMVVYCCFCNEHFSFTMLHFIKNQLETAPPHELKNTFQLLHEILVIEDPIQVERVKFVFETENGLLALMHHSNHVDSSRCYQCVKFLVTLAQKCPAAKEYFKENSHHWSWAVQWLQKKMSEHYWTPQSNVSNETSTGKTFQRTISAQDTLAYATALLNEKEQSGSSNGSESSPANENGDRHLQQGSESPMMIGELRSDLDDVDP

Cl.O=C(CCl)N[C@H]1C[C@@H](n2cccn2)C1
inactive: USP19 -0.157 | USP24 -0.464 | USP25 -0.201 | USP28 -0.188
